Rows were chosen to be rich in hits. Some 3.7% of all compounds tested hit in one or more screens of this group.
ELG1 DNA repair: inhibitors of ELG1-dependent DNA repair in HEK293T cells; hit rate 2.3% among 330,000; HEK293T ELG1-luciferase reporter, luminescence, 16 h; DNA damage induced by 5-fluorouridine; AID 504467; Potency, µM (series often up to 46.1 µM), for the others: at the top dose activity change, negative = inhibition, actives largely listed as inhibitors; note: % is set by controls: 0 for no effect and ±100 for the full control effect; nearly all actives have a fitted effect of over 55% in size
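In this reporter screen, reduction of luminescence relative to DMSO vehicle indicated activity. Compounds and 5-fluorouridine were added together to 2,000 cells per well, incubated for 16 hr at 37 °C, then developed with ONE-Glo.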
Nrf2 activator: activators of Nrf2 (ARE) signaling | AREc32 ARE-luciferase reporter (MCF7-derived line), luminescence, 24 h | Potency, µM (titrated, usually from 46.1 µM), for inactives: at the top dose activation, most hits filed as activators | hit rate 0.31% among 410,000 | AID 624171; note: % of control where 0% means no effect; nearly all actives have a fitted effect of over 65% in size
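ARE-driven firefly luciferase activity in AREc32 cells measured after a 24 hr compound exposure at 37 deg C, using Steady-Glo reagent and a 30 min room-temperature hold.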
Nrf2 inh: inhibitors of Nrf2 signaling. A549 ARE-Fluc reporter, luciferase luminescence, 18-24 h. hit rate 2.1% among 360,000. Potency, µM (highest dose often 46 µM), for the others: at the top dose activity change, negative = inhibition, hits mostly inhibitors; note: % is set by controls: 0 for no effect and ±100 for the full control effect; nearly all actives have a fitted effect of over 60% in size
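Quantitative HTS in A549 cells stably bearing an antioxidant response element-firefly luciferase construct. Inhibition of Nrf2-driven transcription was scored by luminescence after 18-24 h of compound exposure at 37 °C.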
A549 tox-1: kills or reduces viability of A549 cells in Nrf2 counter-screen. A549 ARE-Fluc cells, CellTiter-Fluor viability, 18-24 h. hit rate 0.16% among 390,000. Potency, µM (titrated, usually from 46 µM), for inactives: at the highest dose activity change, negative = cytotoxicity, hits mostly inhibitors; note: % is set by controls: 0 for no effect and ±100 for the full control effect
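A549 ARE-Fluc cells in 5% FBS OPTI-MEM, 5000 cells/well, rested 2 h then exposed to compounds in concentration-response for 18-24 h at 37 °C. Viability by CellTiter-Fluor fluorescence (Ex 405/Em 525) after 30 min; luciferase luminescence (BugLite, 15 min, RT) read afterwards.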
FLuc counter 3: counter-screen for Nrf2 inhibitors: firefly luciferase enzyme inhibition; shares compounds with Nrf2 inh; purified firefly luciferase, luminescence inhibition; Potency, µM (doses to about 57.5 µM), for inactives: top-dose activity change, negative = inhibition, usual class: inhibitors; hit rate 4% among 1,400; note: % is set by controls: 0 for no effect and ±100 for the full control effect; nearly all actives have a fitted effect of over 65% in size
Target sequence (P08659 whole entry, looked up): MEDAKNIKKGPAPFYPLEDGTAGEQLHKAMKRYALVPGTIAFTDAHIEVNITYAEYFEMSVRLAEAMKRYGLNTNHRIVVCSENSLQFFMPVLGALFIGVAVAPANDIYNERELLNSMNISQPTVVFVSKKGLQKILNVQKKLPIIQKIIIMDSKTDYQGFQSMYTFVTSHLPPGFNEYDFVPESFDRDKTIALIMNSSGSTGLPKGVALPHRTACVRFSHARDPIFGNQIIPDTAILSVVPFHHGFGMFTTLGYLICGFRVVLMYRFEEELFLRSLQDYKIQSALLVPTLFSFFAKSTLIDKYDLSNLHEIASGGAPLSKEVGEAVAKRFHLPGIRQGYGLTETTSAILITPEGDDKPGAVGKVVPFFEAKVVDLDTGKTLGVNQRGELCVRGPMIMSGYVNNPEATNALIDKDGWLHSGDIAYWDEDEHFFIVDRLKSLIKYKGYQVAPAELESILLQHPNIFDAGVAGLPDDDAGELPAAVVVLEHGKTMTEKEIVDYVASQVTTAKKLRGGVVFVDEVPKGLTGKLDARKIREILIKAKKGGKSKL
A549 tox-2: toxic to A549 ARE-Fluc cells in Nrf2 counterscreen | AID 720523 | hit rate 2% among 1,400 | Potency, µM (top dose mostly 46.1 µM), for inactives: at the top dose activity change, negative = cytotoxicity, hits mostly inhibitors | A549 ARE-Fluc cells, cytotoxicity counterscreen | shares compounds with Nrf2 inh;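 note: cells exposed to compounds for 18 to 24 hours; % is set by controls: 0 for no effect and ±100 for the full control effect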
ARE-Fluc inh: Nrf2 inhibition confirmed, A549 ARE-luciferase | Potency, µM (top dose mostly 46.1 µM), for inactives: top-dose activity change, negative = inhibition, usual class: inhibitors | shares compounds with Nrf2 inh | A549 ARE-firefly luciferase reporter, luminescence | AID 720524 | hit rate 74% among 1,400; note: % is set by controls: 0 for no effect and ±100 for the full control effect; nearly all actives have a fitted effect of over 65% in size
Numbers without * were called inactive; u = inconclusive; x = not tested or not shown. Calls come from the whole dose curve; as a rule, active = well fitted curve in the direction sought with a large enough effect; inconclusive = small, poorly fitted or top-dose-only effect, or another doubt; inactive = no such curve, though single readings can be large; an effect the other way counts as inactive or inconclusive. Potency is the fitted concentration of half-maximal effect.

SMILES | ELG1 DNA repair | Nrf2 activator | Nrf2 inh | A549 tox-1 | FLuc counter 3 | A549 tox-2 | ARE-Fluc inh
Cc1cc2ccccc2c[n+]1C1CCCCC1 | x | x | x | x | 0% | -8% | 1.3µM*
CCOc1ccc(S(=O)(=O)N(C(C)=O)c2ccc3oc(C)c(C(=O)OC)c3c2)cc1 | x | -2% | 2.1µM* | -12% | 0% | -20% | 23µM*
CC(NC(=O)Cn1cccc1)c1ccccc1 (configuration not stated) | 2% | 0% | 1% | 1% | x | x | x
Cc1nc2c(-c3ccccc3)c(C)[nH]n2c(=O)c1Cc1ccc(C(C)C)cc1 | x | -1% | 4.6µM* | u | 3% | -21% | 5.8µM*
O=C(NCc1ccccc1Cl)c1cc2ccccc2o1 | x | 7% | 1% | 0% | x | x | x
Cc1cc(F)ccc1NC(=O)c1c(C)oc2c1C1=NCCN1C=N2 | x | 0% | u | 5% | x | x | x
Brc1ccc(C[n+]2ccccc2)cc1 | 5% | 0% | 2.6µM* | -7% | -1% | -7% | 4.1µM*
Cc1ccc(NC(=O)CN2C(=O)COc3ccc(S(=O)(=O)NC4CCCC4)cc32)cc1Cl | x | 6% | u | 0% | x | x | x
COC(=O)C(C#N)(CCC(=O)c1ccccc1)CCC(=O)c1ccccc1 | x | 1% | x | x | x | x | x
CC(C)(C)c1ccc(S(=O)(=O)Nc2ccc(Cc3ccncc3)cc2)cc1 | 6% | 5% | 9.2µM* | u | -3% | u | 0.021µM*
O=C1CCC2S/C(=C/Nc3ccc(C(F)(F)F)cc3)C(=O)N12 (configuration not stated) | u | -4% | 1µM* | 0% | 11µM* | 2% | 4.1µM*
CCCCn1c(CN2CCN(c3ccccc3)CC2)nc2c1c(=O)n(C)c(=O)n2C | u | 0% | 4.1µM* | u | 2% | -12% | 15µM*
O=C(NCCc1ccc(Cl)cc1)c1ccc(CS(=O)Cc2cccc(Cl)c2)o1 (configuration not stated) | x | 5% | u | u | x | x | x
CNc1cccnc1C=NNC(N)=S | x | 0% | 0.58µM* | u | -23% | -13% | 1.5µM*
CN(C)C(=O)CCc1ccc2c3c([nH]c2c1)[C@]1(CCc2ccccc2)[C@@H](C(=O)N2CCCCC2)C[C@H](CC(=O)NC(C)(C)C)C(=O)N1CC3 | -14% | 3% | u | 7% | x | x | x
CC1(C)N=C(N)N=C(N)N1CCCCc1ccccc1 | x | -1% | 0.82µM* | -3% | 3% | -5% | 1.2µM*
O=C1NC[C@H](CCCCN2C[C@@H](Cc3ccccc3)N(CC3CCCCC3)C(=O)C2=O)N(CCC2CCCCC2)C1=O | x | 0% | x | x | x | x | x
CCNC(=S)N/N=C/c1cc(C)ccc1C | 5% | 12% | 1% | 4% | x | x | x
Nc1nc2ccc([N+](=O)[O-])cc2[nH]1 | 0% | 0% | -4% | -14% | x | x | x
CCCN1C(=O)C2(C(C(=O)c3ccc(C)o3)=C(O)C(=O)N2CCCOC)c2ccccc21 (configuration not stated) | 4% | 0% | -2% | -11% | x | x | x
COc1ccc2c(=O)c3c(=O)n(Cc4ccco4)c(-c4ccccc4)nc3oc2c1 | u | 0% | u | -7% | x | x | x
CCOc1cc(/C=C(\C#N)C(=O)Nc2ccccc2C(=O)O)ccc1OC(=O)c1ccc(C)cc1 | 6% | 5% | 2.1µM* | -2% | u | -1% | 4.6µM*
Cc1cc(C)cc(NS(=O)(=O)c2ccc3c(c2)c(=O)n(C)c(=O)n3C)c1 | u | -1% | 8.2µM* | -22% | 2% | -13% | 7.3µM*
C[C@H](CO)N1C[C@H](C)[C@H](CN(C)C(=O)Nc2ccc(C(F)(F)F)cc2)OCc2cnnn2CCCC1=O | x | 0% | x | x | x | x | x

Source: PubChem BioAssay (National Center for Advancing Translational Sciences (NCATS))
